According to PubChem BioAssay (EPA / NIEHS):
Calls of active or inactive are those of the source. How the source made its calls: active means hit-call score of the fitted dose curve at least 0.9, where 1 is the maximum; inactive means score below 0.9.

What was measured:
[1] = ATG_CRE_CIS: Attagene CIS-FACTORIAL HepG2 Assay for human cAMP Responsive Element (CRE) binding protein 3 (AID 2282926); settings: HepG2 CRE cis-reporter, Attagene multiplexed mRNA; actives raise or lower the signal
Outline: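 Assay format: transient reporter transfection of HepG2, 24 h treatment, total RNA isolation with DNase I step. Reporter abundance read by fluorescence after PCR and capillary separation; DMSO-normalised gain or loss fitting.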

[2] = target: CCAAT/enhancer-binding protein beta (Homo sapiens) (UniProt P17676); test: ATG_C_EBP_CIS: Attagene CIS-FACTORIAL HepG2 Assay for human CCAAT/Enhancer Binding Protein (C/EBP) beta (AID 2282927); settings: HepG2 Attagene cis-factorial transcription factor reporter; actives raise or lower the signal
CCAAT/enhancer-binding protein beta (Homo sapiens), sequence (P17676 whole entry, looked up): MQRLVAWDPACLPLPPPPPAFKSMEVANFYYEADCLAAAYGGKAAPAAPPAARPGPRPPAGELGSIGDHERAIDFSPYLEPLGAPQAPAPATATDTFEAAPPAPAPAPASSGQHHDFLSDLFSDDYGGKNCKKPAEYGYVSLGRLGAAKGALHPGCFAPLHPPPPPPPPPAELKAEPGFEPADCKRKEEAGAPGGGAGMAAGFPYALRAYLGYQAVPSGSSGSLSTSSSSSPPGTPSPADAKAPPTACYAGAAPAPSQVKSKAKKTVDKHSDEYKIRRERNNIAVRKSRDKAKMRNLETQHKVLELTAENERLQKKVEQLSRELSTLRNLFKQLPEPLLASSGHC
Outline: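 Transiently transfected HepG2 (MRTU library, endogenous TF-driven promoters); 24 h dosing; total RNA → oligo(dT) RT → PCR → 6-FAM primer extension → HpaI digest → CE; fit bidirectionally vs DMSO.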

[3] = ATG_CMV_CIS: Attagene CIS-FACTORIAL HepG2 Assay for human CMV (Internal Marker) (AID 2282928); settings: HepG2 CMV promoter reporter, transcription factor profiling; actives raise or lower the signal;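 further: endpoint acts as a background internal control marker rather than a target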
Outline: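 Readout: fluorescent reporter cDNA fragments separated by capillary electrophoresis after RT-PCR and HpaI cut. Cells: HepG2 carrying transfected cis-promoter reporter constructs, dosed 24 h. Endpoint serves as background internal-marker control, fit bidirectionally versus DMSO.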

[4] = ATG_DR4_LXR_CIS: Attagene CIS-FACTORIAL HepG2 Assay for human Liver X Receptor (LXR), DR4 submotif (AID 2282929); settings: HepG2 Attagene DR4 cis-reporter, mRNA transcription; actives raise or lower the signal
Outline: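 DR4 cis-reporter in HepG2, 24 h exposure. Detection: RT-PCR, 6-FAM labelling, CE fragment analysis. Endpoint fitted bidirectionally, DMSO = baseline.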

[5] = target: Aryl hydrocarbon receptor (Homo sapiens) (UniProt P35869); test: ATG_Ahr_CIS: Attagene CIS-FACTORIAL HepG2 Assay for human Aryl Hydrocarbon Receptor (Ahr) (AID 2282930); settings: HepG2 AhR cis-factorial reporter transcription; actives raise or lower the signal
Aryl hydrocarbon receptor (Homo sapiens), sequence (P35869 whole entry, looked up): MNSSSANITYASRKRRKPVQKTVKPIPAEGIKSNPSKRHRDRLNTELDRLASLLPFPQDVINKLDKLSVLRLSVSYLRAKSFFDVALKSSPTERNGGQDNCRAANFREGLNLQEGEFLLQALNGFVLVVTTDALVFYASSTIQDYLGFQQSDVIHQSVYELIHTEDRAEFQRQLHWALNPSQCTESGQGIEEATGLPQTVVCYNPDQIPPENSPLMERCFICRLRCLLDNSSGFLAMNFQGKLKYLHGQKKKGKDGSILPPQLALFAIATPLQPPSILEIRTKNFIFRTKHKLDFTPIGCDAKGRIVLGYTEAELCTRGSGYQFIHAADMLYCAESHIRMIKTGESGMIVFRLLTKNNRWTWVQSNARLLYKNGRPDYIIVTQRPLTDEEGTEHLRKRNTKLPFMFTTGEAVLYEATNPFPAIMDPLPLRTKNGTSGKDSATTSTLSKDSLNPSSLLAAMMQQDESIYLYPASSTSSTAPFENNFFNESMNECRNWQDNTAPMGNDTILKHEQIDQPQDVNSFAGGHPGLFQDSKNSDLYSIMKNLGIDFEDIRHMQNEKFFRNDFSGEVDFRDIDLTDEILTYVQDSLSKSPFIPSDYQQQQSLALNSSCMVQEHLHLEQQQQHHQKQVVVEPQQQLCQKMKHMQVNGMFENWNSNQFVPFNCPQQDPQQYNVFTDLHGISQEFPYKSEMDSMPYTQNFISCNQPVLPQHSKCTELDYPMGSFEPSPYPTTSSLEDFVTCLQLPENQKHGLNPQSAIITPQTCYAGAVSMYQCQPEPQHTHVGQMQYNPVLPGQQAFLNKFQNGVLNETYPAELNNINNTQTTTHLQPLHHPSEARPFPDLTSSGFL
Outline: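 Read-out: reporter mRNA quantified by RT-PCR with fluorescent primer extension and capillary electrophoresis. Human HepG2 liver cells carried transfected cis-promoter reporter units and were exposed to chemical for 24 h; gain or loss fitted relative to DMSO.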

[6] = ATG_AP_2_CIS: Attagene CIS-FACTORIAL HepG2 Assay for human Activator Protein 2 (AP-2) (AID 2282932); settings: HepG2 AP-2 cis-reporter, Attagene transcription factor profiling; actives raise or lower the signal
Outline: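 Read-out: fluorescent reporter mRNA via RT-PCR and capillary electrophoresis, 24 h post-dose in transiently transfected HepG2. Endogenous factors drive cis-promoter reporters; gain or loss of signal fitted bidirectionally against DMSO.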

[7] = ATG_BRE_CIS: Attagene CIS-FACTORIAL HepG2 Assay for human Bone Morphogenetic Protein (BMP) Response Element (BRE) (AID 2282933); settings: HepG2 BMP response element reporter, Attagene transcription factor profiling; actives raise or lower the signal
Outline: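 Read-out: reporter mRNA induction quantified by RT-PCR and capillary electrophoresis after 24 h chemical exposure of transfected HepG2 cells. Endogenous factor activity on the BMP response element; gain or loss fitted against DMSO baseline.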

[8] = target: Transcription factor E2F1 (Homo sapiens) (UniProt Q01094); test: ATG_E2F_CIS: Attagene CIS-FACTORIAL HepG2 Assay for human E2F Transcription Factor 1 (AID 2282935); settings: HepG2 Attagene cis-reporter, E2F reporter RNA transcripts; actives raise or lower the signal
Transcription factor E2F1 (Homo sapiens), sequence (Q01094 whole entry, looked up): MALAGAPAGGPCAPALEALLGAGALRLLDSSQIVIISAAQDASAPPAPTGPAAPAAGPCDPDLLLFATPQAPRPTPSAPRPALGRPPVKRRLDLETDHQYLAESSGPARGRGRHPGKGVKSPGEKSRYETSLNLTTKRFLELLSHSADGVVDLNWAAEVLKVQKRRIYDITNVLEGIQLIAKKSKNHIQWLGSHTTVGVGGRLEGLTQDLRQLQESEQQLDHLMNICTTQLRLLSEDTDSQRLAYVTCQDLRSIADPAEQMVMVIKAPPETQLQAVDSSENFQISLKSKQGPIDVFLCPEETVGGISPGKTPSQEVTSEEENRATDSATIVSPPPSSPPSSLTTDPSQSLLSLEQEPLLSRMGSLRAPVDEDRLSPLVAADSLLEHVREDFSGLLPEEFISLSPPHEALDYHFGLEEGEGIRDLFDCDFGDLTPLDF
Outline: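 Transient MRTU transfection of HepG2; 24 h compound exposure; RNA → oligo(dT) RT → PCR → FAM label → HpaI cut → CE fluorescence. Gain/loss of signal fit against DMSO.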

[9] = ATG_E_Box_CIS: Attagene CIS-FACTORIAL HepG2 Assay for human Enhancer Box (E-box) (AID 2282936); settings: HepG2 E-box cis-reporter transcription, actives raise or lower the signal
Outline: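 Transiently transfected HepG2, endogenous TF-driven reporters, 24 h dosing. Readout: RT-PCR plus capillary electrophoresis of fluorescent reporter fragments. Gain or loss of signal fitted bidirectionally against DMSO baseline.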

[10] = ATG_M_61_CIS: Attagene CIS-FACTORIAL HepG2 Assay for M61 Transcription Factor (Internal Marker) (AID 2282937); settings: HepG2 Attagene CIS-FACTORIAL M61 internal marker reporter; actives raise or lower the signal
Outline: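 Background-control endpoint: HepG2 cells with cis-regulated reporter constructs, 24 h exposure, reporter mRNA detected via fluorescent primer extension and capillary electrophoresis; values from bidirectional fitting with DMSO baseline.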

[11] = ATG_M_19_CIS: Attagene CIS-FACTORIAL HepG2 Assay for M19 Transcription Factor (Internal Marker) (AID 2282939); settings: HepG2 Attagene CIS-FACTORIAL M19 internal marker reporter; actives raise or lower the signal
Outline: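 Readout: fluorescent reporter-transcript fragments by capillary electrophoresis after RT-PCR. Human HepG2 liver cells carried transfected MRTU constructs reporting endogenous transcription-factor activity; exposure 24 h. Gain or loss of signal fitted relative to DMSO.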

[12] = ATG_ERE_CIS: Attagene CIS-FACTORIAL HepG2 Assay for Estrogen Response Element (ERE) (AID 2282940); settings: HepG2 ERE cis-reporter, Attagene RNA transcript; actives raise or lower the signal
Outline: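 Readout: reporter mRNA induction by RT-PCR, FAM-labelled primer extension, HpaI digestion and capillary electrophoresis, 24 h after dosing transfected HepG2 cells. Endogenous transcription factors act on cis-element-regulated reporters. Gain or loss fitted against DMSO.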

[13] = target: Hepatocyte nuclear factor 3-beta (Homo sapiens) (UniProt Q9Y261); test: ATG_FoxA2_CIS: Attagene CIS-FACTORIAL HepG2 Assay for human Forkhead box A2 (FOXA2) (AID 2282942); settings: HepG2 cis-reporter transcription factor activity, 24 h; actives raise or lower the signal
Hepatocyte nuclear factor 3-beta (Homo sapiens), sequence (Q9Y261 whole entry, looked up): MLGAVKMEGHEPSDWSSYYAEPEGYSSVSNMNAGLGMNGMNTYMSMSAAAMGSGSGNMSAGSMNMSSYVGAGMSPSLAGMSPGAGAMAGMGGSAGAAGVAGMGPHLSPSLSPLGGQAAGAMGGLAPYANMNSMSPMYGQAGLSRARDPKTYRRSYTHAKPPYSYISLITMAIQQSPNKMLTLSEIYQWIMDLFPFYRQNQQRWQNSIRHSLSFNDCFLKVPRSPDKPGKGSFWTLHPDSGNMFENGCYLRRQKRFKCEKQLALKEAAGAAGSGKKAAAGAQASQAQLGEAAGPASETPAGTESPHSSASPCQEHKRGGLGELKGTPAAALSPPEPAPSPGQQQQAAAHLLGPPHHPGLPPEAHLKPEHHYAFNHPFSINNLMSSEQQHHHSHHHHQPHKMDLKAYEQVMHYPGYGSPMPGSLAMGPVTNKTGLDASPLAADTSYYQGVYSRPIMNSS
Outline: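 Measured: reporter mRNA induction or loss in HepG2 transiently carrying multiple cis-regulated reporter units, 24 h after dosing. Quantified by RT-PCR plus capillary electrophoresis, normalised to DMSO.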

[14] = ATG_FoxO_CIS: Attagene CIS-FACTORIAL HepG2 Assay for human Forkhead box O (FoxO) (AID 2282943); settings: HepG2 Attagene cis-reporter, FoxO element, mRNA; actives raise or lower the signal
Outline: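 Read-out: fluorescence of 6-FAM-labelled reporter cDNA fragments resolved by capillary electrophoresis. Transiently transfected HepG2 cells were dosed for 24 h; activity fitted in both directions relative to DMSO controls.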

[15] = ATG_GATA_CIS: Attagene CIS-FACTORIAL HepG2 Assay for human GATA Binding Protein (AID 2282944); settings: HepG2 GATA cis-element reporter, Attagene multiplex mRNA; actives raise or lower the signal
Outline: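 Read-out: fluorescent reporter mRNA fragments resolved by capillary electrophoresis after RT-PCR. Human liver HepG2 cells carried transiently transfected cis-regulated reporter constructs; chemicals incubated 24 h; gain or loss of signal fitted relative to DMSO.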

[16] = ATG_GLI_CIS: Attagene CIS-FACTORIAL HepG2 Assay for human Zinc Finger Protein GLI1 (AID 2282945); settings: HepG2, Attagene cis-factorial reporter mRNA, GLI element; actives raise or lower the signal
Outline: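 Transiently transfected HepG2 cells report endogenous transcription factor activity via cis-element-driven reporter units. After 24 h compound exposure, reporter mRNA was measured by RT-PCR with capillary electrophoresis; bidirectional fitting against DMSO baseline.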

[17] = ATG_AP_1_CIS: Attagene CIS-FACTORIAL HepG2 Assay for human Activator Protein 1 (AP-1) (AID 2282931); settings: HepG2 Attagene cis-factorial AP-1 reporter mRNA; actives raise or lower the signal
Outline: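 Cis-regulated reporter units transiently expressed in HepG2 report endogenous transcription-factor activity. Signal: reporter mRNA at 24 h, via RT-PCR and fluorescent capillary electrophoresis. Endpoint derived by bidirectional fitting, DMSO as negative control.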

[18] = ATG_EGR_CIS: Attagene CIS-FACTORIAL HepG2 Assay for human Early Growth Response 1 (EGR1) (AID 2282938); settings: HepG2 Attagene CIS-FACTORIAL EGR reporter mRNA; actives raise or lower the signal
Outline: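 Endpoint derived by bidirectional fitting versus DMSO vehicle. Method: cis-promoter reporter units transfected into HepG2, 24 h dosing, RNA isolation, RT-PCR with 6-FAM primer extension and HpaI digestion, then capillary electrophoresis fluorescence detection.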

[19] = ATG_Ets_CIS: Attagene CIS-FACTORIAL HepG2 Assay for human Erythroblast Transformation Specific (ETS) (AID 2282941); settings: HepG2 ETS cis-reporter transcription, actives raise or lower the signal
Outline: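 RT-PCR/capillary electrophoresis fluorescence read-out of reporter mRNA; HepG2 transient multi-reporter transfection; 24 h compound exposure; gain or loss of signal fitted bidirectionally relative to DMSO.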

[20] = target: Retinoic acid receptor alpha (Homo sapiens) (UniProt P10276); test: ATG_DR5_RAR_CIS: Attagene CIS-FACTORIAL HepG2 Assay for human Retinoic Acid Receptor Alpha (RARE), DR5 submotif (AID 2282934); settings: HepG2 Attagene cis-factorial RARE DR5 reporter, mRNA; actives raise or lower the signal
Retinoic acid receptor alpha (Homo sapiens), sequence (P10276 whole entry, looked up): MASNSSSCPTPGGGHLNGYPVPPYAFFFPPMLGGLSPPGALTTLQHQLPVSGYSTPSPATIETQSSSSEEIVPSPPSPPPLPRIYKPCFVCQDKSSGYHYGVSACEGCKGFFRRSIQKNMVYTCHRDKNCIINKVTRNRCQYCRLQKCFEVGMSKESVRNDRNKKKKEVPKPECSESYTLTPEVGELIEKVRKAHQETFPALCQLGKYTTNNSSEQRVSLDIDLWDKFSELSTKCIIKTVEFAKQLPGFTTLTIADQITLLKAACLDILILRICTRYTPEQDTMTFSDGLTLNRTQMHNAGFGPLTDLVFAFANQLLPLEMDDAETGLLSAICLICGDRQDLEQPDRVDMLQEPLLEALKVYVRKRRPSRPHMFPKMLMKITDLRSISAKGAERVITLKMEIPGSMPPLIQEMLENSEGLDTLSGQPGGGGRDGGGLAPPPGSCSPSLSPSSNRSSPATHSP
Outline: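 Read-out: DR5-driven reporter transcript measured by RT-PCR, 6-FAM primer extension, HpaI digest and capillary electrophoresis. Human HepG2 liver cells carry transiently transfected cis-element reporter constructs; dosing lasts 24 h. Gain or loss of signal fitted against DMSO baseline.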

## C=C1[C@H]2CC[C@@H]3[C@H]2C(C)(C)CCC[C@]13C
[1]
  outcome: inactive
[2]
  outcome: inactive
[3]
  AC50: 100 µM (active)
[4]
  outcome: inactive
[5]
  outcome: inactive
[6]
  outcome: inactive
[7]
  outcome: inactive
[8]
  outcome: inactive
[9]
  outcome: inactive
[10]
  outcome: inactive
[11]
  outcome: inactive
[12]
  outcome: inactive
[13]
  outcome: inactive
[14]
  outcome: inactive
[15]
  outcome: inactive
[16]
  outcome: inactive

## Cc1ccc(N/N=c2\c(=O)cc/c(=N/Nc3ccc(S(=O)(=O)O)cc3)c2=O)c(C)c1
[1]
  outcome: inactive
[2]
  outcome: inactive
[3]
  outcome: inactive
[4]
  outcome: inactive
[17]
  outcome: inactive
[6]
  outcome: inactive
[7]
  outcome: inactive
[8]
  outcome: inactive
[9]
  outcome: inactive
[10]
  outcome: inactive
[18]
  outcome: inactive
[11]
  outcome: inactive
[12]
  AC50: 100 µM (active)
[19]
  outcome: inactive
[13]
  outcome: inactive
[14]
  outcome: inactive
[15]
  outcome: inactive
[16]
  outcome: inactive

## COc1ccc2nc(N)sc2c1
[1]
  outcome: inactive
[2]
  outcome: inactive
[3]
  outcome: inactive
[5]
  AC50: 3.17 µM (active)
[17]
  outcome: inactive
[6]
  outcome: inactive
[7]
  outcome: inactive
[20]
  outcome: inactive
[8]
  outcome: inactive
[9]
  outcome: inactive
[10]
  outcome: inactive
[18]
  outcome: inactive
[11]
  outcome: inactive
[12]
  outcome: inactive
[19]
  outcome: inactive
[13]
  outcome: inactive
[14]
  outcome: inactive
[15]
  outcome: inactive
[16]
  outcome: inactive

## CCCCNc1ccc(NCCCC)c2c1C(=O)c1ccccc1C2=O
[1]
  outcome: inactive
[2]
  outcome: inactive
[3]
  outcome: inactive
[5]
  outcome: inactive
[17]
  outcome: inactive
[6]
  outcome: inactive
[7]
  outcome: inactive
[20]
  outcome: inactive
[8]
  outcome: inactive
[9]
  outcome: inactive
[10]
  outcome: inactive
[18]
  outcome: inactive
[11]
  outcome: inactive
[12]
  outcome: inactive
[19]
  outcome: inactive
[13]
  outcome: inactive
[14]
  outcome: inactive
[15]
  outcome: inactive
[16]
  outcome: inactive

## [Cl][Nd]([Cl])[Cl]
[1]
  outcome: inactive
[2]
  outcome: inactive
[3]
  outcome: inactive
[5]
  outcome: inactive
[17]
  outcome: inactive
[6]
  outcome: inactive
[7]
  outcome: inactive
[20]
  outcome: inactive
[8]
  outcome: inactive
[9]
  outcome: inactive
[18]
  outcome: inactive
[11]
  outcome: inactive
[12]
  outcome: inactive
[13]
  outcome: inactive
[14]
  outcome: inactive
[15]
  outcome: inactive
[16]
  outcome: inactive

## COC(=O)c1sccc1S(N)(=O)=O
[1]
  outcome: inactive
[2]
  outcome: inactive
[3]
  outcome: inactive
[4]
  outcome: inactive
[17]
  outcome: inactive
[6]
  outcome: inactive
[7]
  outcome: inactive
[20]
  outcome: inactive
[8]
  outcome: inactive
[10]
  outcome: inactive
[18]
  outcome: inactive
[11]
  outcome: inactive
[12]
  outcome: inactive
[19]
  outcome: inactive
[13]
  outcome: inactive
[14]
  outcome: inactive
[15]
  outcome: inactive

## [Cl][Bi]([Cl])([c]1ccccc1)([c]1ccccc1)[c]1ccccc1
[1]
  AC50: 6.38 µM (active)
[2]
  outcome: inactive
[3]
  outcome: inactive
[4]
  AC50: 3.07 µM (active)
[17]
  AC50: 5.85 µM (active)
[6]
  outcome: inactive
[7]
  AC50: 6.21 µM (active)
[8]
  outcome: inactive
[9]
  AC50: 3.68 µM (active)
[10]
  outcome: inactive
[11]
  outcome: inactive
[12]
  outcome: inactive
[19]
  outcome: inactive
[13]
  outcome: inactive
[14]
  AC50: 4.47 µM (active)
[15]
  outcome: inactive
[16]
  outcome: inactive

## CCc1ccc2c(c1)C(=O)c1ccccc1C2=O
[1]
  outcome: inactive
[2]
  outcome: inactive
[3]
  outcome: inactive
[5]
  AC50: 5.39 µM (active)
[17]
  outcome: inactive
[6]
  outcome: inactive
[7]
  outcome: inactive
[8]
  outcome: inactive
[9]
  outcome: inactive
[10]
  outcome: inactive
[11]
  outcome: inactive
[12]
  outcome: inactive
[13]
  outcome: inactive
[14]
  outcome: inactive
[16]
  outcome: inactive
